These results are taken from ChEMBL document CHEMBL3433997, “St. Jude Leishmania screening dataset” (2016).

What all share (type): functional
Assay [1] addresses Solute carrier family 2, facilitated glucose transporter member 1 (Homo sapiens) (UniProt P11166). Briefly: ST_JUDE_LEISH: Cytotoxicity at 2uM final concentration against transgenic Leishmania Mexicana promastigotes LmGLUT1 that are glucose transport deficient and complemented with the human glucose transporter GLUT1. Activity is measured by DNA content using SYBR green in vitro.

Assay [2] deals with Hexose transporter 1 (Plasmodium falciparum) (UniProt O97467). In words: ST_JUDE_LEISH: Cytotoxicity at 2uM final concentration against transgenic Leishmania Mexicana promastigotes LmPfHT that are glucose transport deficient and complemented with the Plasmodium falciparum hexose transporter. Activity is measured by DNA content using SYBR green in vitro.
The target in assay [3] is Glucose transporter (Leishmania mexicana) (UniProt O61059). Briefly: ST_JUDE_LEISH: Cytotoxicity at 2uM final concentration against transgenic Leishmania Mexicana promastigotes LmGT2 that are glucose transport deficient and complemented with the L. Mexicana glucose transporter 2. Activity is measured by DNA content using SYBR green in vitro.

Chain of Solute carrier family 2, facilitated glucose transporter member 1 (Homo sapiens) (P11166 whole entry): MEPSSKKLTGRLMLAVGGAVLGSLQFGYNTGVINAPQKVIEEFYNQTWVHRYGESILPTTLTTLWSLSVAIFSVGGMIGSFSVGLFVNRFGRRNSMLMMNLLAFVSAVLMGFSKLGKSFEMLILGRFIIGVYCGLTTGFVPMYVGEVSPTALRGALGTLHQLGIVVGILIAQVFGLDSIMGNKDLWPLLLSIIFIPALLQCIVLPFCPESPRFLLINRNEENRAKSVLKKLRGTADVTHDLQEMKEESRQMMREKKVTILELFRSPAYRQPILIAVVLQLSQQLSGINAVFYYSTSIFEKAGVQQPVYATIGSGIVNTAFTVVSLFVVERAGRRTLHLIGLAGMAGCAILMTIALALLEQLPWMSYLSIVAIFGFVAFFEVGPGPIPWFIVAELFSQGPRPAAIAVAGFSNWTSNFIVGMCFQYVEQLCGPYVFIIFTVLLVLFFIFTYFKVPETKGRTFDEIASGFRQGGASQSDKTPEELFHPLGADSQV

The inhibition is the change of the read-out against control, counted positive when it falls. On to `CCCC(=O)Nc1ccc(OCCCN(Cc2ccccc2C(F)(F)F)c2ccc(C#N)c(C(F)(F)F)c2)cc1`, for which the inhibition in assay [1] was 3.53%; in assay [2] it was 4.53%; in assay [3] it was 4.55%.

Regarding `CCOCCCNc1ncc(-c2ccsc2)c(-c2nc(C)cs2)n1`, the inhibition in assay [1] is 8%; in assay [2], 6.73%; in assay [3] it was 7.32%.

As to `CCOc1cc(C(=O)NCc2cccc(C(F)(F)F)c2)ccc1-c1nc2cc(Cl)ccc2[nH]1`, the inhibition in assay [1] worked out at 2.15%; in assay [2], 2.24%; in assay [3] it was 1.82%.

On to `FC(F)(F)c1ccc2[nH]ccc(=NN=Cc3ccc(Cl)cc3)c2c1`, for which the inhibition in assay [1] is 3.42%; in assay [2] it was 3.11%; in assay [3], 2.9%.

Take `Cc1cccc2nc(-c3ccc(-c4ccc(NC(=O)NCc5ccccc5)cc4)s3)[nH]c12`: the inhibition in assay [1] is 3.85%; in assay [2], 4.61%; in assay [3], 1.02%.

Consider `OC(CNc1cccc(Cl)c1)Cn1c2ccc(Cl)cc2c2cc(Cl)ccc21` (configuration not stated), for which the values for the inhibition in assay [1], in assay [2] and in assay [3] were 3.75%, 1.59% and 2.34%, respectively.

As for `CN1CCN(S(=O)(=O)c2ccc3nccc(Nc4ccc(Oc5ccccc5)cc4)c3c2)CC1`, the inhibition in assay [1] is -3.11%; in assay [2], -1.4%; in assay [3], -1.4%.

For `CN(C)c1ccc(-c2ccc(C(=O)NC3CCN(Cc4ccc5c(c4)OCCO5)CC3)s2)cc1`, the values for the inhibition in assay [1], in assay [2] and in assay [3] were 4.82%, 6.3% and 3.8%, respectively.

As for `Clc1cccc(CNc2nc(NCCc3c[nH]cn3)nc(NC3CCCCC3)n2)c1`, the inhibition in assay [1] came out at 3.76%; in assay [2], 3.97%; in assay [3], 2.21%.

For `Cc1c(CN2CCCCC2)cccc1OCCCNc1nc(NCCc2ccc(O)cc2)nc(N2CCNCC2)n1`, the inhibition in assay [1] was 5.55%; in assay [2], 2.95%; in assay [3], 5.43%.

For the molecule `COCCNCc1cccc(-c2ccc3c(Nc4ccc(Oc5ccccc5)cc4)ccnc3c2)c1`, the inhibition was -0.07% in assay [1], 1.17% in assay [2] and -0.14% in assay [3].

For the molecule `CCCC(C)NC(=O)[C@H](Cc1ccccc1)NC(=O)c1ccc(O)c(-c2ccc(OC)cc2)c1` (some centres not stated), the inhibition in assay [1] amounted to 4.38%; in assay [2] it was 3.09%; in assay [3] it was 3.9%.

As to `N=C(N)NN=CC(=O)Nc1ccc(Cl)c(C(F)(F)F)c1`, the inhibition in assay [1] was 8.87%; in assay [2] it was 7.04%; in assay [3], 9.08%.

Regarding `COc1ccc(NC(=O)/C=C/c2ccccc2Cl)cc1OCCN1CCC(NC2CC2)CC1`, the inhibition came out at 8.25% in assay [1], 5.69% in assay [2] and 4.32% in assay [3].

On to `CCCc1ccc(-c2csc(NC(=O)c3ccc([N+](=O)[O-])o3)n2)cc1`, for which the inhibition in assay [1] turned out to be 78.4%; in assay [2] it was 77.8%; in assay [3], 37.8%.

For `COc1ccc(CCNCCCCCCNCCc2cccc([N+](=O)[O-])c2)cc1OC`, the inhibition in assay [1] worked out at 0.45%; in assay [2], 1.78%; in assay [3], 3.28%.

With `O=C(Nc1cccc(N2CCC(NCc3cnn(-c4cccc(F)c4)c3)CC2)c1)c1ccncc1`, the values for the inhibition in assay [1], in assay [2] and in assay [3] were -0.97%, 0.64% and -0.33%, respectively.

Turning to `Cc1ccc(Nc2nc(C)cc(NC3CCCC3)n2)cc1`, the inhibition is 29.3% in assay [1], 19.7% in assay [2] and 10.8% in assay [3].

Regarding `COC(=O)c1cccc(OCCNC2CCN(C[C@H](O)c3ccnc4ccc(OC)cc34)CC2)c1`, the results for the inhibition in assay [1], in assay [2] and in assay [3] were 0.73%, -0.34% and 0.25%, respectively.

For `Cc1cccc(-c2nc(Nc3ccncc3)c3cc(N(C)C)ccc3n2)n1`, the inhibition in assay [1] is 0.37%; in assay [2], -1.05%; in assay [3], -3.66%.

Turning to `O=C(/C=C/c1cccc2c1OCO2)Nc1ccnc2ccncc12`, the values for the inhibition in assay [1], in assay [2] and in assay [3] were 1.56%, 1.4% and 1.89%, respectively.

As for `Cc1cccc(Nc2nc3nonc3nc2Nc2cccc(Cl)c2Cl)c1C`, the inhibition in assay [1] was 9.75%; in assay [2] it was 7.64%; in assay [3] it was 7.5%.

Regarding `CCNc1cc(C(=O)N[C@@H](Cc2ccc(F)c(F)c2)[C@H](O)CNC2CCCCC2)cc(N2CCCCS2(=O)=O)c1`, the values for the inhibition in assay [1], in assay [2] and in assay [3] were 1.98%, 0.24% and 0.91%, respectively.

`O=C(Nc1ccsc1)Nc1cccc(-c2ccc(-c3nc4cc(C(F)(F)F)ccc4[nH]3)cc2)c1`: the inhibition in assay [1] was 6.66%; in assay [2], 6.27%; in assay [3] it was 7.95%.

For `Cc1ccc(O)c(-c2cc(C(=O)Nc3ccc(S(=O)(=O)N4CCCCC4)cc3)[nH]n2)c1`, the inhibition was 3.32% in assay [1], 1.22% in assay [2] and 1.19% in assay [3].

As for `Cc1cnc(NCC2CCCCC2)nc1NCC(=O)Nc1ccccc1`, the inhibition in assay [1] amounted to 4.2%; in assay [2], 4.34%; in assay [3], 6.18%.

In the case of `COc1ccccc1N1CCN(CCCCNC(=O)c2ccc(NC(=O)c3cc4ccccc4o3)cc2)CC1`, the inhibition in assay [1] was 1.4%; in assay [2], 1.36%; in assay [3], 0.06%.

`O=[N+]([O-])c1cccc(NC(=S)N2CCCN(Cc3ccc(Cl)cc3Cl)CC2)c1`: the inhibition in assay [1] amounted to 2.36%; in assay [2], 3.32%; in assay [3] it was 3.01%.

For the molecule `CC1(C)NC(N)=NC(=N)N1OCCCCCOc1ccccc1`, the inhibition in assay [1] was 0.42%; in assay [2] it was 0.8%; in assay [3] it was 1.28%.

Take `O=C(Nc1cccc(CN2CCCN(Cc3ccc(O)cc3)CC2)c1)c1ccc2ccccc2c1`: the results for the inhibition in assay [1], in assay [2] and in assay [3] were 4.27%, 4.08% and 3.93%, respectively.

On to `O=C(Nc1ccc(S(=O)(=O)N2CCCCCC2)cc1)c1cc(-c2ccccc2O)n[nH]1`, for which the figures for the inhibition in assay [1], in assay [2] and in assay [3] were 9.89%, 8.12% and 8.68%, respectively.

For the molecule `COc1ccc(-c2ccc(NC(=O)c3cccc(C#N)c3)cc2)cc1CN1CCCN(C)CC1`, the values for the inhibition in assay [1], in assay [2] and in assay [3] were 4.08%, 2.42% and -0.48%, respectively.

In the case of `Nc1nc(NCC2CCC(CNS(=O)(=O)c3cccc4ccccc34)CC2)nc2ccccc12` (configuration not stated), the inhibition in assay [1] is 7.11%; in assay [2] it was 3.12%; in assay [3], 1.21%.

For the molecule `CCc1cn2c3c(cc(C(=O)N[C@@H](Cc4cccc(F)c4)[C@H](O)CNC4CC4)cc13)N(C)S(=O)(=O)CC2`, the inhibition in assay [1] turned out to be 2.18%; in assay [2] it was 3.5%; in assay [3] it was 4.48%.
